The values below are quoted from earlier work in PubChem BioAssay AID977610.

Screen size: about 3,600 compounds; about 3,600 (100%) were called active. No cut-off is given here; in the data, nearly all actives have Ki up to about 18000 µM. So high a share suggests a set chosen from earlier hits. The list shows a part of the results. Where a SMILES comes first, the peptide text is derived from it. Peptide text beside a SMILES is read from it. The star is where a group is joined. Bz = O=C(c1ccccc1)*

The nature of the data set: PubChem AID 977610. The settings on record: PDB protein-ligand complexes, literature Ki.

For `C#C[C@@H]1N[C@@H](C)[C@@H](O)[C@H]1O`, the Ki (protein: Alpha-L-fucosidase Fuc2970, PDB entry 4pct) is 0.07 µM (active).
Take `NC(N)NCCCNC(=O)[C@@H]1CCCCN1C(=O)[C@@H](CC1CCCCC1)NCC(=O)O`: the Ki (protein: bovine trypsin, PDB entry 1k1o) was 0.675 µM (active).
As to `Nc1[nH]c(=S)nc2[nH]ncc12`, the Ki (protein: PDE10A2, PDB entry 4lkq) is 450 µM (active).
As to `NC(N)NCCCC[C@H](N)[P+](O)(O)O`, for the setting “protein: M1 family aminopeptidase, PDB entry 4k5l”, the Ki is 11 µM (active).
For the molecule `NC(N)NCCC[C@H](N)[P+](O)(O)O`, the Ki (protein: M1 family aminopeptidase, PDB entry 4k5m) was 193 µM (active).
Consider `C[C@@H]1N[C@@H](C#Cc2ccccc2)[C@H](O)[C@@H]1O`, for which, under “protein: Alpha-L-fucosidase Fuc2970, PDB entry 4pcs”, the Ki is 0.014 µM (active).
For `C[C@H](NC(=O)[C@H](C)NC(=O)[C@H](Cc1cc(-c2ccccc2)no1)C[P+](O)(O)c1ccc(Br)cc1)C(N)=O`, the Ki (protein: Macrophage metalloelastase (F171D mutation), PDB entry 4gr8) is 0.0147 µM (active).
With `C[C@H](NC(=O)[C@H](C)NC(=O)[C@H](Cc1cc(-c2ccc(-c3cccc(Cl)c3)cc2)no1)C[P+](O)(O)c1ccc(Br)cc1)C(N)=O`, the Ki (protein: Macrophage metalloelastase (F171D mutation), PDB entry 4gr0) is 0.00028 µM (active).
Take `N=Cc1nc(N2CCOCC2)nc(N(Cc2ccc(Cl)cc2)C2CCCCC2)n1`: where the note is “protein: CATHEPSIN L1, PDB entry 4axm”, the Ki was 0.013 µM (active).
For the molecule `C[C@H](NC(=O)[C@H](CO)N[C@H](O)CSCCNC(=O)CCNC(=O)[C@H](O)C(C)(C)CO[P+](O)(O)O[P+](O)(O)OCc1oc(-n2cnc3c(N)ncnc32)c(O)c1O[P+](O)(O)O)C(=O)N[C@@H](CO)C(=O)N[C@@H](CCC(=O)O)C(=O)O`, the Ki (protein: N-terminal acetyltransferase A complex subunit nat1, PDB entry 4kvm) was 8.9 µM (active).
H-PTSII-OH: the Ki (protein: CFTR Associated Ligand (CAL) PDZ domain, PDB entry 4joh) is 450 µM (active).
As for H-PLSFLV-OH, the Ki (protein: LSD1-CoREST complex, PDB entry 3zmv) was 55 µM (active).
`CC(C)C[C@H](NC(=O)[C@@H](NC(=O)CNC(=O)c1ccccc1)C(C)C)C(=O)N[C@@H](CCCCN)C(=O)N[C@@H](CCC(=O)O)C(=O)N[C@@H](Cc1ccc(O)cc1)C(=O)NCC(=O)N[C@H](C(=O)O)C(C)C` (Bz-GVLKEYGV-OH): the Ki (protein: NAD-DEPENDENT PROTEIN DEACYLASE SIRTUIN-5, MITOCHONDRIAL zebrafish Sirtuin 5, PDB entry 4uub) was 17.2 µM (active).
Take H-PKSFLV-OH: the Ki (protein: LSD1-CoREST complex, PDB entry 3zmu) was 49.6 µM (active).
Take `CC[C@H](C)[C@H](NC(=O)[C@@H](NC(=O)[C@H](CO)NC(=O)[C@@H](N)CC(=O)O)[C@@H](C)CC)C(=O)O` (H-DSII-OH): the Ki (protein: CFTR Associated Ligand (CAL) PDZ domain, PDB entry 4k72) was 1000 µM (active).
Turning to `O=[N+]([O-])c1ccc(NNC(=S)Nc2ccc(F)cc2)c([N+](=O)[O-])c1`, the Ki (protein: GTPase HRas(T35S mutant), PDB entry 2lwi) was 773 µM (active).
Consider `CCCCCCc1cccc(NC(=O)[C@H](N)CC[P+](O)(O)O)c1`, for which the Ki (protein: Lipid G protein-Coupled Receptor, PDB entry 3v2w) is 0.077 µM (active).
As to `NC(N)c1ccc(CNC(=O)[C@@H]2CCN2C(=O)[C@H](NCC(=O)O)C2CCCCC2)cc1`, the Ki (protein: THROMBIN, PDB entry 4bah) is 0.00201 µM (active).
For the molecule `CN(C)C(=O)CN[C@@H](C(=O)N1CC[C@H]1C(=O)NCc1ccc(C(N)N)cc1)C1CCCCC1`, the Ki (protein: THROMBIN, PDB entry 4bam) is 0.00114 µM (active).
Regarding `NC(=O)CN[C@@H](C(=O)N1CC[C@H]1C(=O)NCc1ccc(C(N)N)cc1)C1CCCCC1`, the Ki (protein: THROMBIN, PDB entry 4bao) is 0.00429 µM (active).

As usually defined, the Ki is a measure of affinity in units of concentration, obtained from inhibition or displacement.
